Compound activity from PubChem.
Sampled rows, rich in hits. Any-hit rate of the full collection: about 3%.
TSHR ag = TSH receptor (human) agonism | 73,000 tested, 0.48% active | P16473 | AID 926 | HEK293-CNG-TSHR cells (CNG channel as cAMP sensor), membrane potential dye, cAMP | Potency, µM (series often up to 57.1 µM), for the others: top-dose activation, usual class: activators; active means well fitted activation curve with a large enough effect in the main read-out, with a control signal flat, not every such curve was filed as active; inconclusive means small, poorly fitted or top-dose-only effect, or a change in a side signal; inactive means no such curve, though single readings can be large or run the other way; % of control where 0% means no effect;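 further: the control signal comes from parental cells without the receptor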
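cAMP rise detected as CNG-channel membrane depolarization by fluorescent dye (emission 590 nm), 30 min after compound, following 60 min dye loading containing 100 uM RO 20-1724 at room temperature. Cells: TSHR/CNG HEK 293, with parental CNG HEK 293 as control.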
Caspase-1 inhib = caspase-1 (human) inhibition, allosteric or competitive | P29466 | Caspase-1 enzyme, Ac-WEHD-AFC fluorogenic rate | Potency, µM (doses to about 57.5 µM), inactives show at the top dose activity change, negative = inhibition, actives largely listed as inhibitors | 75,000 tested, 0.03% active | AID 900;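 further: plate controls were vehicle for no effect and no substrate for full effect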
Target sequence (P29466 120-297 limits assumed): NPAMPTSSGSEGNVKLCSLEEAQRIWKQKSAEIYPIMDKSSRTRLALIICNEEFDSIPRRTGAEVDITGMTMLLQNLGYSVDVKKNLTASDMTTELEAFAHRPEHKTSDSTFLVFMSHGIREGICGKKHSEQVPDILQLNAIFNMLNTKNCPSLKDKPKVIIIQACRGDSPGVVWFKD
Target sequence (P29466 317-404 limits assumed): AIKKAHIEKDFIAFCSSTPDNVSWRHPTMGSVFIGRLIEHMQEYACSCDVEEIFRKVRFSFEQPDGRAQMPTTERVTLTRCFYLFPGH
ALOX15 inhib = inhibitors of human 15-lipoxygenase (ALOX15); P16050; purified 15hLO-1, xylenol orange hydroperoxide absorbance; Potency, µM (titrated, usually from 57.1 µM), for the others: at the highest dose activity change, negative = inhibition, most hits filed as inhibitors; 74,000 tested, 1.4% active; further: on the % scale 0 is the no-effect control and ±100 the full control effect; nearly all actives have a fitted effect of over 55% in size
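Quantitative HTS in 25 mM Hepes pH 7.5 containing 0.01% Triton X-100: human 15hLO-1 at 40 nM, arachidonic acid at 50 uM, 6 min turnover. Product quantified via ferrous oxidation/xylenol orange, 573:405 nm absorbance ratio.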
15-hLO-2 inh = 15-hLO-2 (ALOX15B) enzyme inhibition | O15296 | 110,000 tested, 0.56% active | purified 15hLO-2, xylenol orange hydroperoxide absorbance | Potency, µM (highest dose often 57.1 µM), inactives show at the top dose activity change, negative = inhibition, most hits filed as inhibitors; further: on the % scale 0 is the no-effect control and ±100 the full control effect; nearly all actives have a fitted effect of over 60% in size
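Enzyme 50 nM, AA 45 uM, 25 mM Hepes pH 7.5 + 0.01% Triton X-100; cpd preinc 15 min RT, rxn 90 min RT; stop/detect with 200 uM XO + 300 uM Fe(II) in 50 mM H2SO4, 30 min; A573/A405.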
Caspase-7 inhib = blocks human caspase-7 allosterically or competitively; AID 889; recombinant caspase-7, Ac-DEVD-AFC fluorescence rate; P55210; Potency, µM (highest dose often 57.5 µM), for inactives: at the highest dose activity change, negative = inhibition, usual class: inhibitors; 75,000 tested, 0.02% active; active means well fitted inhibition curve with a large enough effect in the main read-out, with a control signal flat, not every such curve was filed as active; inconclusive means small, poorly fitted or top-dose-only effect, or a change in a side signal; further: % of control where 0% means no effect
Target sequence (P55210 24-198 limits assumed): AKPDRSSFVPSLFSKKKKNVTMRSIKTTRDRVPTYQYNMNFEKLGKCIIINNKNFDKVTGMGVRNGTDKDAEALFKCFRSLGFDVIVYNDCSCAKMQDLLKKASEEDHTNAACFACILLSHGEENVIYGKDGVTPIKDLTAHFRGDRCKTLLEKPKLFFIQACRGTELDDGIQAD
Target sequence (P55210 207-303 limits assumed): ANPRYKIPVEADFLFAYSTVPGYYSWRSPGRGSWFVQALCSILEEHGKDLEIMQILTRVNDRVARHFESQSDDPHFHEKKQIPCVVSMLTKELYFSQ
HEK293 cAMP ctrl = counter-screen for TSHR agonists: cAMP increase in parental HEK293; parental HEK293 CNG cAMP sensor, membrane potential fluorescence; 73,000 tested, 2.5% active; Potency, µM (top dose mostly 57.1 µM), for inactives: at the top dose activation, usual class: activators; further: % of control where 0% means no effect; nearly all actives have a fitted effect of over 55% in size
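Parental HEK 293 cells stably expressing a modified CNG channel (no TSHR) report cAMP rise as membrane depolarization. Membrane potential dye with 100 uM RO 20-1724 was loaded for 60 min at room temperature, then compound added for 30 min; fluorescence read at 590 nm.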
Numbers without * were called inactive; u = inconclusive; x = no result given; [ ] = dose if it differs, or a comment. Unless noted, the call rests on the fitted dose curve; in most records, active means well fitted curve in the direction sought with a large enough effect; inconclusive means small, poorly fitted or top-dose-only effect, or another doubt; inactive means no such curve, though single readings can be large; an effect the other way counts as inactive or inconclusive. Potency means the concentration at half of the fitted maximal effect.

SMILES	TSHR ag	Caspase-1 inhib	ALOX15 inhib	15-hLO-2 inh	Caspase-7 inhib	HEK293 cAMP ctrl
Clc1ccccc1/C=N/c1cc(-c2ccccc2)nn1-c1ccccc1	x	x	x	1.2%	x	x
O=C(CSCc1ccc(Cl)cc1)c1ccco1	8.5%	-3.1%	31.6µM*	-23.1%	-8.3%	3.5%
COc1ccc(CN(Cc2cc3cc4c(cc3[nH]c2=O)OCO4)C(=O)NC2CCCCC2)cc1	18.0%	-6.0%	15.8µM*	8.5%[11.4 µM]	-3.1%	22.7%
CCC/C=C(\CCC)C(NP(=O)(c1ccccc1)c1ccccc1)c1ccc(C(F)(F)F)cc1 (stereo not drawn)	u	-0.9%	x	26.5%	1.3%	3.98µM*
CC(C)(O)C1CC[C@@]2(C)C3CCC4[C@@]5(C)CCCC(C)(C)C5C(O)C[C@]4(C)[C@]3(C)CC[C@@H]12 (stereo partly drawn)	x	-0.1%	3.6%	3.5%	-0.9%	x
O=C(c1ccncc1)N1CCC2(CC1)CCN(C(c1ccccc1)c1ccccc1)CC2	4.8%	1.6%	-13.7%	0.8%	-0.2%	-0.4%
CN(C)c1ncc2nc(-c3ccc(Cl)cc3)c(=O)n(C[C@H]3CCCO3)c2n1	-1.6%	x	6.1%	-4.5%	u	14.6%
CCSC1(SCC)N=C(N)C2(C#N)C(c3ccccc3)NC(C)=C(C)C12C#N (stereo not drawn)	25.1µM*	-1.5%	-6.2%	u	-0.6%	12.0%
CC1=CC(C)(C)N(C(=O)c2ccccc2)c2ccc(C)cc21	x	x	x	-0.6%	x	x
CCC1CCCCN1CC(=O)Nc1cc(C)nn1-c1nc(C)cc(C)n1 (stereo not drawn)	u	-0.4%	9.7%	36.8%	-0.5%	25.1µM*
O=C(NCCN1CCCCC1)c1ccc(Cc2nc3ccccc3[nH]2)cc1	-4.3%	-1.9%	4.1%	x	0.4%	-13.3%
CCCn1c(C)nc2c(c1=O)c1nc3ccccc3nc1n2CCC1=CCCCC1	u	x	-11.6%	u	u	20µM*
CCC(C)(C)OC	u	1.9%	3.5%	-12.7%	-1.1%	-4.1%
O=C(CSc1nc2ccccc2c(=O)n1-c1ccc(Cl)cc1)c1ccco1	u	-2.7%	-18.6%	-11.7%	-2.2%	25.1µM*
CN=C1N[C@H](c2ccccc2)N(c2ccccc2)S1	12.6%	-2.7%	0.794µM*	25.1µM*	-0.6%	11.4%
CCCn1c(CCC(=O)O)ccc1-c1ccc(F)cc1	-0.7%	-14.2%	7.94µM*	-13.1%	-13.2%	4.0%
CCc1cccc2nc3c(c([Si](CC)(CC)CC)c12)Cn1c-3cccc1=O	u	x	x	-22.0%	u	25.1µM*
COCCCn1c(-c2ccco2)nc2ccccc2c1=O	-4.2%	0.7%	2.3%	-8.3%	0.9%	2.4%
O=C(C1=C(O)C(=O)N(Cc2ccco2)C1c1cccnc1)c1cc2ccccc2o1 (stereo not drawn)	6.2%	0.0%	15.8µM*	-7.1%	1.7%	9.9%
CCNc1cc2n(c(=O)n1)CCc1cc(OC)c(OC)cc1-2	7.4%	-3.8%	6.2%	-2.3%	-2.4%	-1.2%
O=C(CCN1C(=O)c2ccccc2C1=O)N1CCN(C(=O)c2ccccc2)CC1	25.1µM*	-1.6%	u	-1.9%	1.3%	28.5%
CCC/C=C(\CCC)C(NC(=O)c1ccco1)c1ccc(C(=O)OC)cc1 (stereo not drawn)	u	-2.5%	x	5.4%	-3.8%	25.1µM*
COC(=O)[C@@H]1CC[C@H](C)[C@@H](c2ccc(C)cc2)N1C(=O)c1ccc(/C=N\OCC[C@@H]2C=C[C@H](OC(C)=O)[C@H](COC(C)=O)O2)cc1	4.8%[11.4 µM]	-4.6%[11.5 µM]	-8.0%[11.4 µM]	x	-1.0%[11.5 µM]	16.8%[11.4 µM]
CN(C)c1nc(NCc2ccccc2)nc(Oc2ccc(=O)[nH]n2)n1	20µM*	-0.9%	6.3%	-11.2%	1.1%	12.1%
CCSc1ccccc1C(=O)Nc1cc(C)on1	17.5%	-1.7%	12.6µM*	-9.1%	1.8%	6.2%
SMILES	TSHR ag	Caspase-1 inhib	ALOX15 inhib	15-hLO-2 inh	Caspase-7 inhib	HEK293 cAMP ctrl
Cc1cccc(OCCn2c(-c3ccco3)nc3ccccc32)c1	x	x	x	23.5%	x	x
CCN1CC2=C(OC(N)=C(C#N)C2c2cccs2)/C(=C/c2cccs2)C1 (stereo not drawn)	10.2%	u	-29.9%	3.2%	-27.0%	14.3%
CCCC(c1nnnn1CCc1ccccc1)N1CCN(C2CCCC2)CC1 (stereo not drawn)	u	0.3%	1.7%	7.5%	1.1%	15.8µM*
COCCN(C(=O)CCCC(=O)Nc1ccccn1)C(C(=O)NC1CCCCC1)c1ccc(C)cc1 (stereo not drawn)	u	-0.1%	-6.6%	-0.9%	-2.3%	7.94µM*
Cc1cccc(N(CC(=O)NC2CCCCC2)C(=O)c2c(C)noc2C)c1	u	0.5%	-0.9%	2.4%	-0.4%	15.8µM*
c1ccc2c(c1)Cn1nnnc1-2	2.5%	-2.7%	9.9%	5.3%	-0.5%	2.7%
N#CC1=C2SCN(Cc3ccccc3)CN2C(=O)CC1c1ccc2c(c1)OCO2 (stereo not drawn)	6.0%	u	12.6µM*	u	-16.4%	1.2%
c1ccc(Nc2ncnc3ccc(-c4ccc5c(c4)OCO5)cc23)cc1	u	-6.2%	1.3%	9.9%	-9.0%	u
O=C1c2ccccc2C(=O)N1Cc1nn2c(-c3ccc(Cl)cc3)nnc2s1	15.6%	-1.9%	1.0%	-4.8%	-0.4%	17.6%
Cc1cc(NC(=O)c2ccccc2-c2ccccc2C(=O)O)no1	-0.2%	-1.7%	-18.1%	x	-0.7%	3.5%
COc1ccc(-n2c(=O)cnc3cnc(Oc4ccccc4)nc32)cc1	u	-3.3%	6.3%	-1.6%	-4.1%	u
CCNc1nc(SC(C)C(=O)Nc2ccccc2)nc(N2CCOCC2)n1 (stereo not drawn)	x	-2.8%	2.7%	0.5%	0.4%	11.6%
COC(=O)[C@@]1(Cc2ccccc2)[C@H]2c3cc(C(=O)N4CCCC4)n(Cc4ccc(O)c(OC)c4)c3C[C@H]2CN1C(=O)c1ccccc1	u	-6.5%	x	u	-3.9%	1µM*
COc1cccc(NC(=O)c2oc3ccccc3c2NC(=O)C(C)(C)C)c1	u	-1.7%	-0.2%	-10.5%[11.4 µM]	-1.0%	1µM*
COc1cccc2cc(C(=O)C3=C(O)C(=O)N(Cc4ccco4)C3c3cccnc3)oc12 (stereo not drawn)	-5.7%	-2.0%	8.0%	-4.3%	-5.0%	-4.6%
CC(C)OC(=O)c1cc2c(OC[C@@H](O)CNC(C)(C)C)cccc2[nH]1	11.6%	0.6%	-2.8%[25.6 µM]	38.6%	-2.3%	14.0%
CC(C)c1ccc(/C=C2\C=C(c3ccc4ccccc4c3)OC2=O)cc1	6.5%[11.4 µM]	-0.6%[11.5 µM]	-12.3%[11.4 µM]	-6.6%[11.4 µM]	-2.8%[11.5 µM]	10.7%[11.4 µM]
N#CC1=C2SCN(Cc3ccccc3)CN2C(=O)CC1c1cccs1 (stereo not drawn)	7.7%	u	u	u	u	0.4%
CCCNC(=O)OC[C@@H]1O[C@H](CCO/N=C\[C@@H](OC)[C@H](C)/C=C\CC(=O)OC)C=C[C@@H]1Oc1ccc(OC)cc1	11.1%[11.4 µM]	-0.9%[11.5 µM]	9.3%[11.4 µM]	x	1.3%[11.5 µM]	17.2%[11.4 µM]
COc1ccc(-c2nc(CS(=O)(=O)CC(=O)NCCc3cc(OC)ccc3OC)c(C)o2)cc1	u	0.8%	-13.0%	x	-1.9%	25.1µM*
CCc1ccc(NS(=O)(=O)c2ccc3[nH]cc(C(=O)N4CCCCC4)c(=O)c3c2)cc1	-0.6%	-0.5%	3.98µM*	-11.8%	-0.3%	16.4%
